This is one part of a sample in which the strongest signals are shown more often than they occur.
Experiments:
Assay in all cases: glycan array binding signal (z-score within array); higher = stronger binding
Settings in all cases: glycan notation: IUPAC condensed, linker removed
[1] = biological target: Fuc(a1-2)Gal(b1-3)GalNAc(b1-3)Gal(a1-4)Gal(b1-4)Glc
Outline: (§1)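 The Consortium for Functional Glycomics database supplied 3228 glycan arrays, of which those lacking an available protein sequence were dropped. The binding signal, a within-array Z-score, was averaged across arrays of the same protein sequence and across linkers. Negative scores can be read as non-binding.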

[2] = biological target: Fuc(a1-2)Gal(b1-3)[Fuc(a1-4)]GlcNAc(b1-2)Man(a1-3)[Fuc(a1-2)Gal(b1-3)[Fuc(a1-4)]GlcNAc(b1-2)Man(a1-6)]Man(b1-4)GlcNAc(b1-4)[Fuc(a1-6)]GlcNAc(b1-4)[Fuc(a1-6)]GlcNAc
Outline: as §1

[3] = biological target: Fuc(a1-2)[Gal(a1-3)]Gal(b1-3)GlcNAc(b1-3)GalNAc
Outline: as §1

[4] = biological target: Fuc(a1-2)[Gal(a1-3)]Gal(b1-4)GlcNAc(b1-6)GalNAc
Outline: as §1

[5] = biological target: Fuc(a1-2)[GalNAc(a1-3)]Gal(b1-3)GlcNAc
Outline: as §1

[6] = biological target: Fuc(a1-2)[GalNAc(a1-3)]Gal(b1-3)GlcNAc(b1-2)Man(a1-3)[Fuc(a1-2)[GalNAc(a1-3)]Gal(b1-3)GlcNAc(b1-2)Man(a1-6)]Man(b1-4)GlcNAc(b1-4)[Fuc(a1-6)]GlcNAc
Outline: as §1

[7] = biological target: Fuc(a1-3)[Gal(b1-4)]Glc6S
Outline: as §1

[8] = biological target: Fuc(a1-3)[Gal(b1-4)]GlcNAc(b1-2)Man(a1-3)[Fuc(a1-3)[Gal(b1-4)]GlcNAc(b1-2)Man(a1-6)]Man(b1-4)GlcNAc(b1-4)[Fuc(a1-6)]GlcNAc
Outline: as §1

[9] = biological target: Fuc(a1-3)[GalNAc(b1-4)]GlcNAc6S
Outline: as §1

[10] = biological target: Gal(a1-3)Gal(b1-3)GlcNAc(b1-2)Man(a1-3)[Gal(a1-3)Gal(b1-3)GlcNAc(b1-2)Man(a1-6)]Man(b1-4)GlcNAc(b1-4)GlcNAc
Outline: as §1

[11] = biological target: Gal(a1-3)Gal(b1-3)GlcNAc(b1-3)GalNAc
Outline: as §1

[12] = biological target: Gal(a1-3)Gal(b1-4)GlcNAc(b1-6)GalNAc
Outline: as §1

[13] = biological target: Gal(a1-3)Gal(b1-4)[Fuc(a1-3)]GlcNAc(b1-2)Man(a1-3)[Gal(a1-3)Gal(b1-4)[Fuc(a1-3)]GlcNAc(b1-2)Man(a1-6)]Man(b1-4)GlcNAc(b1-4)GlcNAc
Outline: as §1

Gal(a1-4)GlcNAc = biological target: Gal(a1-4)GlcNAc
Outline: as §1

Gal(a1-6)Glc = biological target: Gal(a1-6)Glc
Outline: as §1

[14] = biological target: Gal(b1-3)GalNAc(b1-4)Gal(b1-4)Glc
Outline: as §1

[15] = biological target: Gal(b1-3)GlcNAc(a1-6)Gal(b1-4)GlcNAc
Outline: as §1

[16] = biological target: Gal(b1-3)GlcNAc(b1-3)Gal(b1-3)GlcNAc
Outline: as §1

[17] = biological target: Gal(b1-3)GlcNAc(b1-3)Gal(b1-4)GlcNAc
Outline: as §1

[18] = biological target: Gal(b1-3)GlcNAc(b1-3)Gal(b1-4)[Fuc(a1-3)]GlcNAc(b1-6)[Gal(b1-3)GlcNAc(b1-3)]Gal(b1-4)Glc
Outline: as §1

[19] = biological target: Gal(b1-3)[Fuc(a1-4)]GlcNAc(b1-2)Man
Outline: as §1

[20] = biological target: Gal(b1-3)[Fuc(a1-4)]GlcNAc(b1-3)Gal(b1-4)[Fuc(a1-3)]GlcNAc
Outline: as §1

[21] = biological target: Gal(b1-3)[Neu5Ac(a2-6)]GalNAc
Outline: as §1

[22] = biological target: Gal(b1-4)GlcNAc(b1-2)Man(a1-3)[Gal(b1-4)GlcNAc(b1-2)Man(a1-6)][GlcNAc(b1-4)]Man(b1-4)GlcNAc(b1-4)[Fuc(a1-6)]GlcNAc
Outline: as §1

[23] = biological target: Gal(b1-4)GlcNAc(b1-2)Man(a1-3)[GlcNAc(b1-4)][Gal(b1-4)GlcNAc(b1-2)Man(a1-6)]Man(b1-4)GlcNAc(b1-4)GlcNAc
Outline: as §1

[24] = biological target: Gal(b1-4)GlcNAc(b1-2)Man(a1-3)[Man(a1-6)]Man(b1-4)GlcNAc(b1-4)GlcNAc
Outline: as §1

B1: Epa3to1 (Candida glabrata) (protein)
chain: MGSSHHHHHHSSGLVPRGSHMKRELSSQNPFGYPIGCSPQDVAIIPGLTMELYSYPIVSGTPPNCYDASYVDPEYPRTGYLKRKMVGKSTGVTGNLNYKYSVEKACMVKYGNLPAGYNYNEPLTVSNFTMILYGYFKAQTTGLHTFFVNADDLLYINFGAGNAFDCCKREDSKTKLGEYVAYDIWHVDSSKNKVSLFLEKDLYYPIRMFFNNREYDSSLDLSFSVNGATDQISDFSGYLYSVPDQPDTCPAHIGYDTTCR
In the case of B1, the “glycan array binding signal (z-score)” value [1] is reported as -0.161, the “glycan array binding signal (z-score)” value [2] is reported as -0.07 and the “glycan array binding signal (z-score)” value [3] is reported as -0.274. For the same binder, the “glycan array binding signal (z-score)” value [4] was -0.462, the “glycan array binding signal (z-score)” value [5] was 0.225 and the “glycan array binding signal (z-score)” value [6] was -0.204. For the same binder, the “glycan array binding signal (z-score)” value [7] was 0.568, the “glycan array binding signal (z-score)” value [8] was 0.093 and the “glycan array binding signal (z-score)” value [9] was -0.498. For the same binder, the “glycan array binding signal (z-score)” value [10] was 0.169, the “glycan array binding signal (z-score)” value [11] was -0.594 and the “glycan array binding signal (z-score)” value [12] was 0.248. For the same binder, the “glycan array binding signal (z-score)” value [13] was -0.206, the “glycan array binding signal (z-score)” value (Gal(a1-4)GlcNAc) was 3.41 and the “glycan array binding signal (z-score)” value (Gal(a1-6)Glc) was 1.7. The “glycan array binding signal (z-score)” value [14] was 5.3, the “glycan array binding signal (z-score)” value [15] was 0.409 and the “glycan array binding signal (z-score)” value [16] was -0.713. The “glycan array binding signal (z-score)” value [17] was -0.502, the “glycan array binding signal (z-score)” value [18] was -0.061 and the “glycan array binding signal (z-score)” value [19] was -0.37. The “glycan array binding signal (z-score)” value [20] was -0.87, the “glycan array binding signal (z-score)” value [21] was 5.48 and the “glycan array binding signal (z-score)” value [22] was -0.745. For the same binder, the “glycan array binding signal (z-score)” value [23] was -0.291 and the “glycan array binding signal (z-score)” value [24] was 3.23.

From the supplement of paper PMC8728848
